# From PubChem BioAssay
# “And” between values parts separate entries of the source, which are not always exact repeats. Identical values can stand only once. The source made the active and inactive calls. Cut-off read from the data, not from the text of the source, unless noted: active = parasite load remaining mostly below about 12% (no sharp cut-off); inactive = mostly above about 10%.
# Key:
# [1] = liver-stage malaria parasite growth inhibition, primary screen, cell-based, HepG2, luciferase luminescence, HepG2 viability (AID 624349);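 note: 100% = mean of DMSO negative control wells on the same plate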; details: P. berghei liver stage in HepG2, luciferase luminescence, concentration not given here; parasite load remaining: stronger effect = lower value; viability: measured here: HepG2 viability without parasites
# [2] = stimulators of nuclear beta-catenin in C2C12, primary screen, imaging, WNT3A-conditioned medium, mouse C2C12, NPC library (AID 1117326; in the data active = nuclear beta-catenin stimulation mostly above about 4.2%, no sharp cut-off; inactive = mostly below about 10%); details: stronger effect = higher value
# [3] = stimulators of insulin release from INS-1E, primary screen, cell-based, 5 mM glucose, NPC library (AID 1117329;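 active = compound raises insulin release from rat beta cells at 5 mM glucose, no numeric limit stated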); details: rat INS-1E insulin secretion, at 10 µM, stronger effect = higher value
# [4] = growth inhibition of GSK3B-pretreated HCT116 cells – cell-based, CellTiter-Glo, 0.2 to 20 µM (AID 1117336;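 active = compounds lowering colon cancer cell viability after pretreatment blocking the GSK3B kinase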); details: HCT116 viability after GSK3B inhibitor, at 20 µM, stronger effect = higher value
# [5] = inhibition of endothelial tube formation, primary screen, imaging, VEGF stimulated, CD31 staining, tube area, NPC library (AID 1117340;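 active = compound that reduces growth-factor-driven endothelial tube area in a mixed cell culture, no cutoff stated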); details: VEGF-stimulated ADSC/ECFC co-culture, at 10 µM, stronger effect = higher value
# [6] = glucagon-like peptide 1 release enhancers, primary assay, NCI-H716 cell line, NPC library (AID 1117341;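 active = compound raises GLP1 secretion from the human gut endocrine cells, with no numeric limit stated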); details: NCI-H716 cells, at 10 µM, stronger effect = higher value
# [7] = HCT116 colon cancer cell growth inhibition, primary screen, CellTiter-Glo luminescence, NPC library (AID 1117342;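 active = compounds that lower survival of HCT116 colon cancer cells in the luminescence readout, no numeric limit stated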); details: at 20 µM (top of the series)
# [8] = CellTiter-Glo luminescent readout of SW480 viability loss, NPC library primary (AID 1117343;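 active = compounds that lower viability of the colon cancer cells in the luminescence readout, with no numeric limit stated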); details: CellTiter-Glo luminescence; at 20 µM (top of the series) unless noted
# [9] = decreased DLD-1 cellular survival, CellTiter-Glo luminescent readout, NPC compound collection, primary HTS (AID 1117346;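 active = compounds that lower survival of DLD-1 colon cancer cells in the luminescence readout, no cutoff given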); details: DLD-1 viability, CellTiter-Glo luminescence; at 20 µM (top of the series)
# [10] = differential killing of epithelial or mesenchymal cells, primary screen, imaging, PC-3E GFP, TEM4-18 mCherry, co-culture (AID 1345086;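 active = compounds killing one labelled cell type while sparing the other, by normalised counts and ratio limits, not self-fluorescent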;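 for all read-outs here: cells exposed to compound for 72 h before imaging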;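 for red/green cell ratio (normalised): normalised mesenchymal count divided by normalised epithelial count so high means epithelial killing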); details: imaging cell counts, at 1 µM; for red/green cell ratio (normalised): actives lie on both sides, counts scaled to control wells, 1 = unselective
# [11] = sensitizers of A549 cells to miR-34 induction, primary screen, imaging, A549 dox-inducible miR-34, nuclei and caspase counts (AID 1347080;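 active = compounds whose cell count with miR-34 switched on is under 0.7 times the count with it off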); details: A549 miR-34 inducible, Hoechst nuclei count, 48 h
# [12] = biological target: NAD(+) hydrolase SARM1 (Homo sapiens) (UniProt Q6SZW1); assay: SARM1 TIR NADase inhibitors, cell lysate, NAD-Glo luminescence (AID 1508614;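 active = compound whose remaining NAD level is above about 45 nM, limit read from the data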;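 note: higher remaining NAD means stronger inhibition of SARM1 NADase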); details: SAM-TIR HEK293T lysate NADase, at 1 µM, stronger effect = higher value
# [13] = survival rescue of mitochondrial mutant cells in low glucose, primary screen, MELAS cybrids, Rieske KO mouse fibroblasts, CellTiter-Glo (AID 1508586;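 active = mean z-score across replicates of 1.96 or higher in either the MELAS or the Rieske mutant cell line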;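 note: z relative to plate mean and SD of compound and empty wells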)
# [14] = viability rescue of complex I mutant cybrids, primary screen, cell-based, galactose medium, ATP luminescence (AID 1645843;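 active = z-score of at least 1.8 in each of two replicates, scored against plate mean and spread of sample wells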;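 note: positive z means more ATP and so rescue of galactose-driven cybrid death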); details: complex I mutant cybrid cells, 72 h, stronger effect = higher value
# [15] = measured here: epithelial PC-3E GFP cell survival
# [16] = measured here: mesenchymal TEM4-18 mCherry cell survival
# [17] = stronger effect = lower value, cell number ratio, induced over uninduced
# [18] = measured here: relative caspase fold change +Dox/-Dox
# [19] = measured here: total cells with miR-34 induction, stronger effect = lower value
# [20] = measured here: total cells without miR-34 induction
# Chain of NAD(+) hydrolase SARM1 (Homo sapiens) (Q6SZW1 whole entry, looked up): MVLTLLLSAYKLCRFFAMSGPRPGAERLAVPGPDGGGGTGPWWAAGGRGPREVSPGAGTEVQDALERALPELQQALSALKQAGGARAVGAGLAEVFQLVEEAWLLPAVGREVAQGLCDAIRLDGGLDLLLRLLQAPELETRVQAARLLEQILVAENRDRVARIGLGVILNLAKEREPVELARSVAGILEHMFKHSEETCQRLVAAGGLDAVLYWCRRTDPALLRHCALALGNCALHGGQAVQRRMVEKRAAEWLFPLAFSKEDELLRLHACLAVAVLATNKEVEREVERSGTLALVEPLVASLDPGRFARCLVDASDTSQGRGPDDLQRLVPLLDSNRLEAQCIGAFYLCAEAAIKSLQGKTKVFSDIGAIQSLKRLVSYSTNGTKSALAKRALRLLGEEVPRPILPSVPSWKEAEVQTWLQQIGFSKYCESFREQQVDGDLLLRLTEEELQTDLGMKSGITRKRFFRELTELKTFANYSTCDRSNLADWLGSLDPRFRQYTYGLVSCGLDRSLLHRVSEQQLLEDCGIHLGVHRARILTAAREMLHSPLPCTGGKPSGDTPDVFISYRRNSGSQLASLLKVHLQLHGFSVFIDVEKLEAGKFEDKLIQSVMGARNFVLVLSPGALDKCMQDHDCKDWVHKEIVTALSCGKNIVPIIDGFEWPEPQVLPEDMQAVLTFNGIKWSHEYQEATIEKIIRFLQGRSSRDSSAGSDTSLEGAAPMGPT
structure (smiles),measurement,setting,value
CC(=O)NCc1c(I)c(NC(C)=O)c(I)c(C(=O)O)c1I,parasite load remaining,[1],120% (inactive) and 34.8% (inactive)
same,viability,[1],74.1% and 92.4%
same,nuclear beta-catenin stimulation,[2]; at 10 µM,-1.4% (inactive)
same,nuclear beta-catenin stimulation,"[2]; stimulation, at 2 µM",-1.3%
same,insulin secretion stimulation,[3],-0.4% (inactive)
same,viability decrease,[4],-16.4% (inactive)
same,tube area decrease,[5],-6.1% (inactive)
same,GLP1 secretion stimulation,[6],0% (inactive)
same,inhibition of viability,[7],-14.3% (inactive)
same,viability decrease (inhibition),[8],27.5% (inactive)
same,viability decrease (inhibition),[9],-14.8% (inactive)
same,red/green cell ratio (normalised),[10],1.24 (inactive)
same,normalised cell number,[10]; [15],1.02
same,normalised cell number,[10]; [16],1.27
same,fold change,[11]; [17],0.851 (inactive)
same,fold change,[11]; [18],1.88
same,cell count,[11]; [19],10700
same,cell count,[11]; [20],12600
O=C1OC2(c3ccc(O)cc3Oc3cc(O)ccc32)c2ccccc21,parasite load remaining,[1],58.1% (inactive)
same,viability,[1],92.3%
same,nuclear beta-catenin stimulation,[2]; at 10 µM,-0.4% (inactive)
same,nuclear beta-catenin stimulation,"[2]; stimulation, at 2 µM",3.4%
same,insulin secretion stimulation,[3],3.7% (inactive)
same,viability decrease,[4],6.1% (inactive)
same,tube area decrease,[5],15.8% (inactive)
same,GLP1 secretion stimulation,[6],-2.3% (inactive)
same,inhibition of viability,[7],9.8% (inactive)
same,viability decrease (inhibition),[8],16% (inactive)
same,viability decrease (inhibition),[9],-11.6% (inactive)
same,red/green cell ratio (normalised),[10],1.43 (inactive)
same,normalised cell number,[10]; [15],1.11
same,normalised cell number,[10]; [16],1.6
same,fold change,[11]; [17],0.894 (inactive)
same,fold change,[11]; [18],5.09
same,cell count,[11]; [19],11200
same,cell count,[11]; [20],12500
same,remaining NAD,[12],10 nM (inactive)
CC(O)(P(=O)(O)O)P(=O)(O)O,parasite load remaining,[1],84.2% (inactive) and 72.4% (inactive) and 27.7% (inactive)
same,viability,[1],97.4% and 110% and 90%
same,nuclear beta-catenin stimulation,[2]; at 10 µM,3.1% (inactive)
same,nuclear beta-catenin stimulation,"[2]; stimulation, at 2 µM",1.7%
same,insulin secretion stimulation,[3],0.9% (inactive)
same,viability decrease,[4],12.5% (inactive)
same,tube area decrease,[5],8.2% (inactive)
same,GLP1 secretion stimulation,[6],1.6% (inactive)
same,inhibition of viability,[7],9.4% (inactive)
same,viability decrease (inhibition),[8],2.7% (inactive)
same,viability decrease (inhibition),[9],9.1% (inactive)
same,red/green cell ratio (normalised),[10],0.95 (inactive)
same,normalised cell number,[10]; [15],1.05
same,normalised cell number,[10]; [16],1
same,z-score,"[13]; MELAS cybrid survival, CellTiter-Glo 48 h, stronger effect = higher value",-0.62 (inactive) and 0.631 (inactive)
same,z-score,"[13]; Rieske KO mouse fibroblast survival, CellTiter-Glo 72 h",-0.885 and -0.197
same,remaining NAD,[12],10 nM (inactive)
same,z-score,[14],-2.15 (inactive) and 0.43 (inactive)
OCCc1ccccc1,parasite load remaining,[1],52.9% (inactive)
same,viability,[1],121%
same,nuclear beta-catenin stimulation,[2]; at 10 µM,4.3% (inactive)
same,nuclear beta-catenin stimulation,"[2]; stimulation, at 2 µM",-0.1%
same,insulin secretion stimulation,[3],-0.8% (inactive)
same,viability decrease,[4],-30.2% (inactive)
same,tube area decrease,[5],-4.7% (inactive)
same,GLP1 secretion stimulation,[6],-0.7% (inactive)
same,inhibition of viability,[7],-7.95% (inactive)
same,viability decrease (inhibition),[8],11.9% (inactive)
same,viability decrease (inhibition),[9],-12.4% (inactive)
same,red/green cell ratio (normalised),[10],0.97 (inactive)
same,normalised cell number,[10]; [15],1.02
same,normalised cell number,[10]; [16],1
same,fold change,[11]; [17],0.881 (inactive)
same,fold change,[11]; [18],7.55
same,cell count,[11]; [19],11500
same,cell count,[11]; [20],13000
same,remaining NAD,[12],10 nM (inactive)
CC(=O)NC(Cc1ccccc1)C(=O)O (configuration not stated),nuclear beta-catenin stimulation,[2]; at 10 µM,1% (inactive)
same,nuclear beta-catenin stimulation,"[2]; stimulation, at 2 µM",-0.2%
same,insulin secretion stimulation,[3],-2.3% (inactive)
same,viability decrease,[4],-0.2% (inactive)
same,tube area decrease,[5],-0.2% (inactive)
same,GLP1 secretion stimulation,[6],2.6% (inactive)
same,inhibition of viability,[7],3.2% (inactive)
same,viability decrease (inhibition),[8],23.3% (inactive)
same,viability decrease (inhibition),[9],8.55% (inactive)
same,red/green cell ratio (normalised),[10],0.91 (inactive)
same,normalised cell number,[10]; [15],1.11
same,normalised cell number,[10]; [16],1.01
same,remaining NAD,[12],10 nM (inactive)
